Results from PubChem BioAssay (EPA / NIEHS).
Where “and” joins values, the source holds several entries; their conditions need not be identical. Identical values can stand only once. Some structures have more than one record in an assay (separate samples or runs), and their calls can disagree. Calls of active or inactive are those of the source. Rule for the calls: active = hit-call score of the fitted dose curve at least 0.9, where 1 is the maximum; inactive = score below 0.9.

Columns and labels:
[1] = ATG_E_Box_CIS: Attagene CIS-FACTORIAL HepG2 Assay for human Enhancer Box (E-box) (AID 2282936); conditions: HepG2 E-box cis-reporter transcription, actives raise or lower the signal
Outline: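 Endogenous transcription factor activity was sensed in human HepG2 liver cells through transfected cis-promoter reporter units. After 24 h of dosing, total RNA was reverse-transcribed and reporter cDNA resolved by capillary electrophoresis.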

[2] = ATG_M_61_CIS: Attagene CIS-FACTORIAL HepG2 Assay for M61 Transcription Factor (Internal Marker) (AID 2282937); conditions: HepG2 Attagene CIS-FACTORIAL M61 internal marker reporter; actives raise or lower the signal
Outline: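 Multiplexed reporter mRNA assay, HepG2 human hepatoma cells, 24 h treatment. Signal: FAM-labelled, HpaI-digested RT-PCR fragments by CE. Fit: bidirectional, baseline DMSO.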

[3] = ATG_EGR_CIS: Attagene CIS-FACTORIAL HepG2 Assay for human Early Growth Response 1 (EGR1) (AID 2282938); conditions: HepG2 Attagene CIS-FACTORIAL EGR reporter mRNA; actives raise or lower the signal
Outline: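 Multiplexed cis-reporter system in human hepatoma HepG2 cells, transiently transfected. Cells are dosed for 24 h; reporter transcripts are amplified, fluorescently tagged and sized by capillary electrophoresis, with DMSO as negative control.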

[4] = ATG_M_19_CIS: Attagene CIS-FACTORIAL HepG2 Assay for M19 Transcription Factor (Internal Marker) (AID 2282939); conditions: HepG2 Attagene CIS-FACTORIAL M19 internal marker reporter; actives raise or lower the signal
Outline: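 HepG2 cells transiently transfected with cis-regulated multiple reporter transcription units were dosed for 24 h; reporter mRNA was quantified by RT-PCR, 6-FAM primer-extension labelling, HpaI digestion and capillary electrophoresis, with bidirectional fitting against DMSO baseline.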

[5] = ATG_Ets_CIS: Attagene CIS-FACTORIAL HepG2 Assay for human Erythroblast Transformation Specific (ETS) (AID 2282941); conditions: HepG2 ETS cis-reporter transcription, actives raise or lower the signal
Outline: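 Endogenous transcription factor activity read as reporter mRNA via RT-PCR and capillary electrophoresis, with gain or loss fitted bidirectionally against DMSO. Human HepG2 liver cells, transiently transfected CIS reporter constructs, 24 h exposure.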

[6] = biological target: Hepatocyte nuclear factor 3-beta (Homo sapiens) (UniProt Q9Y261); assay: ATG_FoxA2_CIS: Attagene CIS-FACTORIAL HepG2 Assay for human Forkhead box A2 (FOXA2) (AID 2282942); conditions: HepG2 cis-reporter transcription factor activity, 24 h; actives raise or lower the signal
Sequence of Hepatocyte nuclear factor 3-beta (Homo sapiens) (Q9Y261 whole entry, looked up): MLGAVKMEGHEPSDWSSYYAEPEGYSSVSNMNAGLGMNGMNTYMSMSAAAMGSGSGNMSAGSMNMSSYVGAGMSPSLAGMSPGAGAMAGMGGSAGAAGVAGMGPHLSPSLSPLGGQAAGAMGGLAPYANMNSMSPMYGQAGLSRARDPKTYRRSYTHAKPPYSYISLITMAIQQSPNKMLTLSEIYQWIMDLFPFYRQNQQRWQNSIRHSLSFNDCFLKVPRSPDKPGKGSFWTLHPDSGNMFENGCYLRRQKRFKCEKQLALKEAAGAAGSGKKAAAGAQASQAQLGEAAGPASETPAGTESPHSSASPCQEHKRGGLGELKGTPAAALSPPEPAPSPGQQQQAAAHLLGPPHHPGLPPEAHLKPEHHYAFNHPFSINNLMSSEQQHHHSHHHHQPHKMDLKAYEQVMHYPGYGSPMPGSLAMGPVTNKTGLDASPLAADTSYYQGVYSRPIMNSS
Outline: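 Multiplexed cis-element reporter assay in transiently transfected HepG2. Twenty-four hours post-dosing, RNA was reverse-transcribed, amplified, FAM-labelled, HpaI-digested and separated by CE. Activity gain or loss relative to DMSO.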

[7] = ATG_FoxO_CIS: Attagene CIS-FACTORIAL HepG2 Assay for human Forkhead box O (FoxO) (AID 2282943); conditions: HepG2 Attagene cis-reporter, FoxO element, mRNA; actives raise or lower the signal
Outline: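 24 h chemical exposure, HepG2 with transient cis-MRTU transfection. RNA extraction, oligo(dT) RT, reporter-specific PCR, primer-extension labelling, HpaI digestion, CE fragment analysis; bidirectional fit, DMSO baseline.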

[8] = ATG_GLI_CIS: Attagene CIS-FACTORIAL HepG2 Assay for human Zinc Finger Protein GLI1 (AID 2282945); conditions: HepG2, Attagene cis-factorial reporter mRNA, GLI element; actives raise or lower the signal
Outline: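 HepG2 cells transiently transfected with cis-promoter multiplexed reporter units report endogenous transcription factor activity. After 24 h chemical exposure, reporter mRNA was quantified by RT-PCR, 6-FAM labelling, HpaI digestion and capillary electrophoresis, with bidirectional fitting against DMSO.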

[9] = ATG_GRE_CIS: Attagene CIS-FACTORIAL HepG2 Assay for human Glucocorticoid Response Elements (GRE) (AID 2282947); conditions: HepG2 GRE cis-reporter, Attagene multiplex mRNA; actives raise or lower the signal
Outline: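 Cells (HepG2) bearing transfected cis-promoter reporter transcription units were treated with chemical for 24 hours. Reporter mRNA was measured via RT-PCR with capillary electrophoresis, and activity was fitted in both directions relative to DMSO.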

[10] = ATG_ISRE_CIS: Attagene CIS-FACTORIAL HepG2 Assay for human Interferon Regulatory Factor 1 (IRF1) binding to an Interferon-Stimulated Response Element (ISRE) (AID 2282948); conditions: HepG2 ISRE cis-reporter (Attagene), mRNA transcription readout; actives raise or lower the signal
Outline: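 Endogenous transcription factor activity read as reporter transcript abundance via RT-PCR and capillary electrophoresis. HepG2 cells transiently transfected, 24 h chemical exposure. Gain or loss fitted against DMSO baseline.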

[11] = ATG_M_32_CIS: Attagene CIS-FACTORIAL HepG2 Assay for M32 Transcription Factor (Internal Marker) (AID 2282949); conditions: HepG2 Attagene cis-factorial M32 reporter, mRNA; actives raise or lower the signal;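 note: background control marker of the multiplexed CIS panel rather than a real target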
Outline: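 HepG2 human liver cells transiently transfected with cis-promoter-driven multiple reporter transcription units, dosed 24 h. Reporter mRNA quantified by RT-PCR, FAM-labelled primer extension, HpaI digest and capillary electrophoresis; bidirectional fit versus DMSO baseline.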

[12] = ATG_M_06_CIS: Attagene CIS-FACTORIAL HepG2 Assay for M06 Transcription Factor (Internal Marker) (AID 2282950); conditions: HepG2 Attagene CIS-FACTORIAL M06 internal marker reporter; actives raise or lower the signal
Outline: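 HepG2 cells transiently transfected with cis-regulated multiple reporter transcription units were exposed to chemical for 24 h; reporter mRNA was quantified by RT-PCR, 6-FAM primer labelling, HpaI digestion and capillary electrophoresis, fitted bidirectionally against DMSO.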

[13] = biological target: Hypoxia-inducible factor 1-alpha (Homo sapiens) (UniProt Q16665); assay: ATG_HIF1a_CIS: Attagene CIS-FACTORIAL HepG2 Assay for human Hypoxia Inducible Factor 1 (HIF1A) (AID 2282951); conditions: HepG2 Attagene cis-factorial HIF1a reporter transcription; actives raise or lower the signal
Sequence of Hypoxia-inducible factor 1-alpha (Homo sapiens) (Q16665 whole entry, looked up): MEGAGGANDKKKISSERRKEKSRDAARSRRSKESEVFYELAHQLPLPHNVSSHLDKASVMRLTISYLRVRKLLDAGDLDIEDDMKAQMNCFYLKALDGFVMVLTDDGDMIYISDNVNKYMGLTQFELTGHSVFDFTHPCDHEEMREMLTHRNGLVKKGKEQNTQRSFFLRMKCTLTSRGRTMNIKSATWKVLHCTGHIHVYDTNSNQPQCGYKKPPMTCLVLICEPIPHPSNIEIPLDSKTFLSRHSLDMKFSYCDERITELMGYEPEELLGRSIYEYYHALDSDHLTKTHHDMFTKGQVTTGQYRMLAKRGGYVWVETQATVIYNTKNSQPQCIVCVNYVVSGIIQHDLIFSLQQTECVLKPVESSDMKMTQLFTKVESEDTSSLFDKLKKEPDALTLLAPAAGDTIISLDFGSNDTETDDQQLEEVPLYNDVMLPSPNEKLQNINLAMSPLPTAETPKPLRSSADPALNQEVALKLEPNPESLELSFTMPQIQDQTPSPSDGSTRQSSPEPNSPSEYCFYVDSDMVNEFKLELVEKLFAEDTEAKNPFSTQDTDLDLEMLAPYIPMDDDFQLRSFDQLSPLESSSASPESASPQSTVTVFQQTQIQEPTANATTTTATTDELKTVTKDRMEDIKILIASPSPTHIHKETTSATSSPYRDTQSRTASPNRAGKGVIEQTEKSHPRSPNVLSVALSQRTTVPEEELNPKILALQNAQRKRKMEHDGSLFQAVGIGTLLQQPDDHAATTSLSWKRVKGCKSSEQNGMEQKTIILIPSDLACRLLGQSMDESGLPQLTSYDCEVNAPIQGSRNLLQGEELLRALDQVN
Outline: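 Cis-element reporter constructs were transiently transfected into HepG2 cells, which were treated for 24 h; reporter RNA was reverse-transcribed, amplified, labelled and resolved by capillary electrophoresis.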

[14] = biological target: Hepatocyte nuclear factor 6 (Homo sapiens) (UniProt Q9UBC0); assay: ATG_HNF6_CIS: Attagene CIS-FACTORIAL HepG2 Assay for human Hepatocyte Nuclear Factor 6 (HNF6) (AID 2282952); conditions: HepG2 Attagene cis-factorial HNF6 reporter transcription; actives raise or lower the signal
Sequence of Hepatocyte nuclear factor 6 (Homo sapiens) (Q9UBC0 whole entry, looked up): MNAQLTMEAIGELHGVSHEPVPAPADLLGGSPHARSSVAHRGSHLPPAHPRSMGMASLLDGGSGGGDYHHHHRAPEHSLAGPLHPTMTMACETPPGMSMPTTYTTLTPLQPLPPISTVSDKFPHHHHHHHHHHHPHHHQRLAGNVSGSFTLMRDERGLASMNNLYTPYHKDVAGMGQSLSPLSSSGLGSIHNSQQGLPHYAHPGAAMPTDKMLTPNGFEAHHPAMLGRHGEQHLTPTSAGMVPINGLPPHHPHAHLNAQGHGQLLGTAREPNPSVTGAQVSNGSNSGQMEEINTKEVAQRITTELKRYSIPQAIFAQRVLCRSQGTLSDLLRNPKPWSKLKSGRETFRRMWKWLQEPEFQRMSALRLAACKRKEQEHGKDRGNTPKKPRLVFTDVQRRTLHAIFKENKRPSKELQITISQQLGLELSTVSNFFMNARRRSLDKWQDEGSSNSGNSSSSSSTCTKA
Outline: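 Activity values derive from bidirectional fitting against DMSO of reporter mRNA levels, measured by capillary electrophoresis of labelled RT-PCR products from HepG2 cells exposed 24 h.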

[15] = biological target: Heat shock factor protein 1 (Homo sapiens) (UniProt Q00613); assay: ATG_HSE_CIS: Attagene CIS-FACTORIAL HepG2 Assay for human Heat Shock Transcription Factor 1 (HSE) (AID 2282953); conditions: HepG2 HSE cis-reporter, Attagene RNA transcription; actives raise or lower the signal
Sequence of Heat shock factor protein 1 (Homo sapiens) (Q00613 whole entry, looked up): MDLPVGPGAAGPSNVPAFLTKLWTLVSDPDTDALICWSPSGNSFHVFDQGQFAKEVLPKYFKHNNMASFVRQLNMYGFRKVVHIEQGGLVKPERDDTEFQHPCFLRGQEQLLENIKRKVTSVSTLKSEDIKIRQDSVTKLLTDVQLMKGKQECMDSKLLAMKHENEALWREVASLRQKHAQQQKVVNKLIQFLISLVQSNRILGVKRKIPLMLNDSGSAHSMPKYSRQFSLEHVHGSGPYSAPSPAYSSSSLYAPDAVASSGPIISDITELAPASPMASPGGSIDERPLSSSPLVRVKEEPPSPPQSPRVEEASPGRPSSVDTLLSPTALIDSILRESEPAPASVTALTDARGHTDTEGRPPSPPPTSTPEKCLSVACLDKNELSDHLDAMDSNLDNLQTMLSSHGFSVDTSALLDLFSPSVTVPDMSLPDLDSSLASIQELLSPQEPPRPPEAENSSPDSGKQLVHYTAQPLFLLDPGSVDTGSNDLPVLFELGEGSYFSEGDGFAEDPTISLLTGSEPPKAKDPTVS
Outline: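 HepG2 cells transiently transfected with multiple reporter transcription units under cis-regulatory promoter control, measuring endogenous transcription factor activity. After 24 h chemical exposure, reporter mRNA quantified by RT-PCR, fluorescent labelling, HpaI digestion and capillary electrophoresis; bidirectional fit versus DMSO.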

[16] = ATG_MRE_CIS: Attagene CIS-FACTORIAL HepG2 Assay for human Metal Responsive Element (MRE) (AID 2282954); conditions: HepG2 MRE cis-reporter transcription, Attagene multiplex; actives raise or lower the signal
Outline: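 Cells were transfected with cis-promoter reporter transcription units, then dosed for 24 h. RNA was reverse-transcribed, amplified, fluorescently labelled and resolved by capillary electrophoresis, and activity was fitted in both directions relative to DMSO.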

[17] = ATG_ERE_CIS: Attagene CIS-FACTORIAL HepG2 Assay for Estrogen Response Element (ERE) (AID 2282940); conditions: HepG2 ERE cis-reporter, Attagene RNA transcript; actives raise or lower the signal
Outline: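 HepG2 cells transiently transfected with cis-promoter-driven multiplexed reporter transcription units report endogenous TF activity. After 24 h compound exposure, reporter mRNA is quantified by RT-PCR with capillary electrophoresis fluorescence; bidirectional fitting versus DMSO baseline.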

[18] = ATG_GATA_CIS: Attagene CIS-FACTORIAL HepG2 Assay for human GATA Binding Protein (AID 2282944); conditions: HepG2 GATA cis-element reporter, Attagene multiplex mRNA; actives raise or lower the signal
Outline: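 HepG2 cells transiently transfected with multiplexed cis-element reporter units reflecting endogenous transcription factor activity; reporter mRNA measured after 24 h dosing by RT-PCR, 6-FAM labeling, HpaI digestion and capillary electrophoresis. Bidirectional fitting versus DMSO baseline.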

[19] = ATG_PBREM_CIS: Attagene CIS-FACTORIAL HepG2 Assay for human Phenobarbital-responsive Enhancer Module (PBREM) (AID 2282955); conditions: HepG2 PBREM cis-reporter, Attagene multiplexed transcription; actives raise or lower the signal
Outline: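 Multiplexed cis-reporter readout in human hepatoma HepG2 cells; PBREM-regulated transcript quantified after 24 h exposure by fluorescent RT-PCR fragment analysis. Signal changes up or down fitted relative to DMSO.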

[20] = biological target: Bile acid receptor (Homo sapiens) (UniProt Q96RI1); assay: ATG_IR1_CIS: Attagene CIS-FACTORIAL HepG2 Assay for human Nuclear Receptor Subfamily 1 Group H Member 4 (NR1H4), IR1 submotif (AID 2282946); conditions: IR1 reporter transcription, actives raise or lower the signal
Sequence of Bile acid receptor (Homo sapiens) (Q96RI1 whole entry, looked up): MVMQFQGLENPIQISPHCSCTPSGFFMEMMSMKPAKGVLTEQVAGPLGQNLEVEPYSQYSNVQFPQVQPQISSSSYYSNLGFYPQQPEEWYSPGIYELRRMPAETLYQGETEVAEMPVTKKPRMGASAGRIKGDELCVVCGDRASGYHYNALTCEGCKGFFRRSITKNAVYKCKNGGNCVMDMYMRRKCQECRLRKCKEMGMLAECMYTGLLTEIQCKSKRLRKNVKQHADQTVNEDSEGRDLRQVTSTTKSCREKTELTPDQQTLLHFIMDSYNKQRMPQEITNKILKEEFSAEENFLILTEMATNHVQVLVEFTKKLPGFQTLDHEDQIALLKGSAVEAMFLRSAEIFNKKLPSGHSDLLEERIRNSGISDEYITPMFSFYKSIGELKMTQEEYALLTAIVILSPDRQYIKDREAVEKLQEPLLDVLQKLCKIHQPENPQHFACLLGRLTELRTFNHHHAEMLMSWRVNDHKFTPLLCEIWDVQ
Outline: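 Readout: reporter transcript levels by RT-PCR with fluorescent capillary electrophoresis, from HepG2 cells transiently transfected with multiplexed cis-regulated reporters and dosed 24 h. Gain- or loss-of-signal fitted versus DMSO negative control.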

Measured: AC50

CCCCCCCC[Si](OCC)(OCC)OCC
inactive: [1] | [2] | [3] | [4] | [5] | [6] | [7] | [8] | [9] | [10] | [11] | [12] | [13] | [14] | [15] | [16]
active: [1] 48.4 µM | [5] 100 µM and 75.6 µM | [8] 162 µM | [9] 127 µM | [10] 41.8 µM | [13] 57.3 µM and 26.4 µM

CC(C)(O)c1ccc(CNC(=O)c2cccnc2Oc2ccc3nonc3c2)cc1
active: [19] 33.4 µM
not listed: [20]
inactive: all other assays above

CCCCOC(=O)c1ccc(O)cc1
active: [1] 138 µM | [5] 157 µM | [18] 164 µM | [8] 125 µM | [15] 148 µM | [16] 143 µM and 129 µM | [19] 58.9 µM
inactive: [1] | [2] | [4] | [5] | [6] | [7] | [18] | [8] | [20] | [9] | [11] | [12] | [14] | [15] | [16] | [19]

O=C1CCC(C2CCCCC2)CC1
active: [1] 185 µM | [5] 131 µM | [20] 151 µM and 159 µM | [13] 821 nM | [15] 150 µM | [16] 100 µM and 154 µM and 114 µM
inactive: [1] | [2] | [4] | [5] | [6] | [7] | [8] | [20] | [9] | [11] | [12] | [13] | [14] | [15] | [16] | [19]

C[C@]12CC[C@@H]3c4ccc(O)cc4CC[C@H]3[C@@H]1CCC2=O
not listed: [9] | [17] | [19]
inactive: all other assays above

CC(O)CC(C)(C)O (stereo unspecified)
inactive: [1] | [2] | [3] | [4] | [5] | [6] | [7] | [8] | [9] | [10] | [11] | [12] | [13] | [14] | [15] | [16]
active: [7] 0.0124 µM

O=C(O)c1ccccc1-n1cc(C(=O)O)c(=O)c2cc(Nc3c(F)cc(F)cc3Cl)c(Cl)cc21
inactive: all assays above

Clc1cc(Cl)c2c(c1)N=C1CCCCCN1C2
active: [1] 50 µM
not listed: [18]
inactive: all other assays above

O=c1ccc2ccccc2o1
not listed: [9] | [10] | [18]
inactive: all other assays above

CCN(Cc1cccnc1)C(=O)c1cccc(Cl)c1[C@]1(C)C(=O)N(Cc2ccc(OC)cc2OC)c2ccc(Cl)cc21
active: [3] 3.83 µM | [10] 7.7 µM | [15] 40.4 µM | [16] 7.17 µM | [19] 1.47 µM
not listed: [18]
inactive: all other assays above

CC(C)(C)c1csc(-c2cc3cc(OCc4ccccc4CC(=O)O)ccc3o2)n1
active: [3] 14.4 µM | [10] 33.4 µM | [15] 62.7 µM | [16] 43.8 µM
inactive: all other assays above

CCCCCCCCN(C)CCCCCCCC
active: [17] 30.2 µM
not listed: [20]
inactive: all other assays above

CCCC(=O)OCCC(C)C
active: [5] 26.8 µM
not listed: [3] | [10] | [19]
inactive: all other assays above
